This passage reports growth inhibition results from PubChem BioAssay (NCI).

The nature of test [1]: NCI Yeast Anticancer Drug Screen. Data for the rad50 strain (AID 155).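 Also: 0% = growth of vehicle-only cultures of the same strain.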 To be noted: S. cerevisiae rad50 strain growth inhibition, hits give high values. The method, boiled down: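 Compounds were tested on a yeast strain with an engineered DNA damage repair alteration; the reported value is growth inhibition normalised to vehicle treatment.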
Test [2] can be described thus: NCI Yeast Anticancer Drug Screen. Data for the mec2-1 strain (AID 157). Conditions: S. cerevisiae mec2-1 strain, hits give high values. The method, boiled down: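 Yeast mec2-1 mutant treated with compound. Readout: growth inhibition vs vehicle controls.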
A short description of test [3]: NCI Yeast Anticancer Drug Screen. Data for the sgs1 mgt1 strain (AID 161).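 Also: 0% = growth of cultures given vehicle only.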 To be noted: S. cerevisiae sgs1 mgt1 strain, hits give high values. The method in brief:
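Inhibition of yeast growth, normalised to vehicle-treated controls, is reported for a strain bearing genetic alterations in DNA damage repair.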

Test [4] can be described thus: NCI Yeast Anticancer Drug Screen. Data for the cln2 rad14 strain (AID 165).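 Also: 0% = growth equal to vehicle treated cultures.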 To be noted: S. cerevisiae cln2 rad14 strain, hits give high values. The method in brief:
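cln2 rad14 yeast strain; compound exposure; growth inhibition read vs vehicle controls.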

A short description of test [5]: NCI Yeast Anticancer Drug Screen. Data for the bub3 strain (AID 167). Conditions: S. cerevisiae bub3 mutant strain, hits give high values. The method, boiled down:
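Growth of a checkpoint-deficient yeast mutant is measured after compound exposure. Values represent inhibition relative to vehicle.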

The nature of test [6]: NCI Yeast Anticancer Drug Screen. Data for the mlh1 rad18 strain (AID 175). Conditions: S. cerevisiae mlh1 rad18 strain growth inhibition, hits give high values. The method, boiled down:
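Yeast w/ defined DNA-repair lesions; compound exposure; growth vs vehicle controls → % inhibition.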

[7] abbreviates: at 5.0 µM (retest, dose inferred, filed as 0.5).
[8] abbreviates: at 50.0 µM (retest, dose inferred, filed as 5.0).

This is part of a sample that, as a whole, favours compounds with a hit. Of some 79,000 tested, about 15% had one in any assay. Values without a mark were called inactive. The source made the active and inactive calls. Rule as the data show it: active = growth inhibition above about 70%; inactive = the rest.

On to `C=C1C(=O)O[C@@H]2C[C@@]3(C)CCC[C@H](C)C3=C[C@H]12` (tested in a mixture with another compound), for which the growth inhibition in test [1] (setting [7]) was 9%; in test [1] (setting [8]), 96% (active); in test [1] (at 50.0 µM), 91.8% (active); in test [2] (setting [7]), 14%; in test [2] (setting [8]), 97% (active); in test [2] (at 50.0 µM), 93% (active). Moreover, the growth inhibition in test [3] (setting [7]) is 4%; in test [3] (setting [8]), 97% (active); in test [3] (at 50.0 µM), 92.3% (active); in test [4] (setting [7]) it was 30%; in test [4] (setting [8]), 91% (active); in test [4] (at 50.0 µM), 90% (active). In addition, the growth inhibition was 13% in test [5] (setting [7]); 98% (active) in test [5] (setting [8]); 91.2% (active) in test [5] (at 50.0 µM); 19% in test [6] (setting [7]); 98% (active) in test [6] (setting [8]); 91.5% (active) in test [6] (at 50.0 µM).
As for `CC1=CC(C)C(C)N(CCNC(=O)Nc2ccccc2)c2ccccc21` (configuration not stated), the growth inhibition was 17% in test [1] (setting [7]); 51% in test [1] (setting [8]); 77.2% (active) in test [1] (at 50.0 µM); 16% in test [2] (setting [7]); 33% in test [2] (setting [8]); 80.9% (active) in test [2] (at 50.0 µM). For the same molecule, the growth inhibition is 14% in test [3] (setting [7]); 71% (active) in test [3] (setting [8]); 80.6% (active) in test [3] (at 50.0 µM); 22% in test [4] (setting [7]); 80% (active) in test [4] (setting [8]); 75.5% (active) in test [4] (at 50.0 µM). For the same molecule, the growth inhibition in test [5] (setting [7]) was -14%; in test [5] (setting [8]), 75% (active); in test [5] (at 50.0 µM), 84.2% (active); in test [6] (setting [7]), 14%; in test [6] (setting [8]), 66%; in test [6] (at 50.0 µM), 70.2% (active).
Consider `COc1ccc2c(c1)CN1C(CCC3c4ccccc4NC31)C2` (configuration not stated), for which the growth inhibition in test [1] (setting [7]) is -17%; in test [1] (setting [8]), 16%; in test [1] (at 50.0 µM), 88.5% (active); in test [2] (setting [7]) it was -5%; in test [2] (setting [8]), 11%; in test [2] (at 50.0 µM), 72.3% (active). Moreover, the growth inhibition in test [3] (setting [7]) was -5%; in test [3] (setting [8]) it was 30%; in test [3] (at 50.0 µM), 86.7% (active); in test [4] (setting [7]), 26%; in test [4] (setting [8]), 11%; in test [4] (at 50.0 µM), 51.3%. The growth inhibition in test [5] (setting [7]) is -35%; in test [5] (setting [8]), 13%; in test [5] (at 50.0 µM), 61.6%; in test [6] (setting [7]) it was -12%; in test [6] (setting [8]) it was 27%; in test [6] (at 50.0 µM), 90.5% (active).
Consider `O=S(=O)(Nc1ccc(-c2ccc(Cl)cc2)cc1)c1ccccc1`, for which the growth inhibition in test [1] (setting [7]) is 68%; in test [1] (setting [8]), 97% (active); in test [1] (at 50.0 µM) it was 92.5% (active); in test [2] (setting [7]), 58%; in test [2] (setting [8]), 99% (active); in test [2] (at 50.0 µM) it was 93.2% (active). Besides, the growth inhibition in test [3] (setting [7]) was 75% (active); in test [3] (setting [8]) it was -21%; in test [3] (at 50.0 µM), 97.8% (active); in test [4] (setting [7]), 19%; in test [4] (setting [8]) it was 90% (active); in test [4] (at 50.0 µM), 92.3% (active). Also, the growth inhibition in test [5] (setting [7]) was 38%; in test [5] (setting [8]), 98% (active); in test [5] (at 50.0 µM), 95.8% (active); in test [6] (setting [7]), 95% (active); in test [6] (setting [8]), 98% (active); in test [6] (at 50.0 µM) it was 95% (active).
For `OC(CC(CC(O)(C(F)(F)F)C(F)(F)F)=NN=C(CC(O)(C(F)(F)F)C(F)(F)F)CC(O)(C(F)(F)F)C(F)(F)F)(C(F)(F)F)C(F)(F)F`, the growth inhibition in test [1] (setting [7]) is 41%; in test [1] (setting [8]), 73% (active); in test [1] (at 50.0 µM), 83.7% (active); in test [2] (setting [7]), 31%; in test [2] (setting [8]), 92% (active); in test [2] (at 50.0 µM) it was 84.3% (active). The growth inhibition in test [3] (setting [7]) was 32%; in test [3] (setting [8]), 88% (active); in test [3] (at 50.0 µM), 78.5% (active); in test [4] (setting [7]), 35%; in test [4] (setting [8]) it was 72% (active); in test [4] (at 50.0 µM), 72% (active). The growth inhibition is 37% in test [5] (setting [7]); 81% (active) in test [5] (setting [8]); 82.7% (active) in test [5] (at 50.0 µM); 46% in test [6] (setting [7]); 93% (active) in test [6] (setting [8]); 67.6% in test [6] (at 50.0 µM).
As for `CC(C)(C)C(=O)OCC(=O)c1ccc(-c2ccccc2)cc1`, the growth inhibition in test [1] (setting [7]) was -2%; in test [1] (setting [8]), -6%; in test [1] (at 50.0 µM), 11%; in test [2] (setting [7]) it was -6%; in test [2] (setting [8]) it was -6%; in test [2] (at 50.0 µM), -0.25%. Besides, the growth inhibition in test [3] (setting [7]) was -2%; in test [3] (setting [8]) it was -4%; in test [3] (at 50.0 µM), 13.7%; in test [4] (setting [7]), -9%; in test [4] (setting [8]) it was -13%; in test [4] (at 50.0 µM), -4.6%. In addition, the growth inhibition in test [5] (setting [7]) was 73% (active); in test [5] (setting [8]) it was 86% (active); in test [5] (at 50.0 µM), 65%; in test [6] (setting [7]) it was -4%; in test [6] (setting [8]) it was -8%; in test [6] (at 50.0 µM), 3.75%.
For `CCCOC(=O)C1CCCCC1C(=O)OCCC` (configuration not stated), the growth inhibition in test [1] (setting [7]) was 7%; in test [1] (setting [8]), -17%; in test [1] (at 50.0 µM), 0.8%; in test [2] (setting [7]), -1%; in test [2] (setting [8]), -15%; in test [2] (at 50.0 µM), 18.3%. Besides, the growth inhibition was -2% in test [3] (setting [7]); 16% in test [3] (setting [8]); -10.1% in test [3] (at 50.0 µM); -4% in test [4] (setting [7]); 14% in test [4] (setting [8]); 71.2% (active) in test [4] (at 50.0 µM). The growth inhibition in test [5] (setting [7]) was 1%; in test [5] (setting [8]), -2%; in test [5] (at 50.0 µM) it was 5.3%; in test [6] (setting [7]) it was -7%; in test [6] (setting [8]) it was -4%; in test [6] (at 50.0 µM) it was -12.7%.
On to `C=CCOCCC(=O)OCC=C`, for which the growth inhibition in test [1] (setting [7]) was 0%; in test [1] (setting [8]) it was -2%; in test [1] (at 50.0 µM) it was 7%; in test [2] (setting [7]), 1%; in test [2] (setting [8]), 0%; in test [2] (at 50.0 µM), 40.4%. In addition, the growth inhibition in test [3] (setting [7]) is 1%; in test [3] (setting [8]), -1%; in test [3] (at 50.0 µM) it was 15.9%; in test [4] (setting [7]) it was -1%; in test [4] (setting [8]) it was 0%; in test [4] (at 50.0 µM), 72.2% (active). The growth inhibition in test [5] (setting [7]) was -2%; in test [5] (setting [8]) it was -1%; in test [5] (at 50.0 µM), 67.4%; in test [6] (setting [7]), -1%; in test [6] (setting [8]), -1%; in test [6] (at 50.0 µM) it was 70.8% (active).
Turning to `COC(=O)c1ccc2ccccc2c1`, the growth inhibition in test [1] (setting [7]) was 5%; in test [1] (setting [8]), 15%; in test [1] (at 50.0 µM), 47%; in test [2] (setting [7]), -1%; in test [2] (setting [8]), 4%; in test [2] (at 50.0 µM) it was 28.1%. The growth inhibition in test [3] (setting [7]) is 1%; in test [3] (setting [8]), 4%; in test [3] (at 50.0 µM) it was 22.4%; in test [4] (setting [7]), 2%; in test [4] (setting [8]) it was -4%; in test [4] (at 50.0 µM), 24.6%. Also, the growth inhibition was 5% in test [5] (setting [7]); 29% in test [5] (setting [8]); 80.2% (active) in test [5] (at 50.0 µM); 5% in test [6] (setting [7]); 11% in test [6] (setting [8]); 34.3% in test [6] (at 50.0 µM).
